The source of these data is PubChem BioAssay AID1857 (The Scripps Research Institute Molecular Screening Center, 2009).

Screen size: about 1,300 compounds; about 290 (22%) were called active. This excerpt belongs to a sample that is enriched for actives. A number with no mark means an inactive call.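 Rule for the calls: active = inhibition above the mean of all tested compounds plus 3 SD (cut at about 19% in these data); inactive = the rest.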

The assay concerns VIM-2 metallo-beta-lactamase (Pseudomonas aeruginosa). Nature of the assay: VIM-2 inhibitors in FRET format, confirmation, artefact control for selective VIM-2 inhibitor project, biochemical, epi-absorbance artifact exclusion (AID 1857).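 Note: 0% = VIM-2 plus DMSO and 100% = no enzyme wells.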 The note with it: purified VIM-2, CCF2 FRET substrate hydrolysis; at 5.6 µM; stronger effect = higher value.
Consider `Cc1cc(OCc2cc(C(=O)O)oc2C)c2c3c(c(=O)oc2c1)CCCC3`, for which the inhibition (in general, the relative decrease from the control value, in per cent) was 80.6% (active). The result for `Cc1cc(=O)oc2c(C)c(OCC(=O)N3CCN(Cc4ccc5c(c4)OCO5)CC3)ccc12` reads -0.88%.
